Compound activity deposited in PubChem by National Center for Advancing Translational Sciences (NCATS).
DRD3 agonist = D3 dopamine receptor (human) agonism. AID 652048. D3R DiscoveRx beta-arrestin cells, luminescence, 90 min. 410,000 compounds, 0.58% hits. max activation, %; in the data active = max activation above about 30%; note: 0% is about no effect
Target sequence (P35462 whole entry, looked up): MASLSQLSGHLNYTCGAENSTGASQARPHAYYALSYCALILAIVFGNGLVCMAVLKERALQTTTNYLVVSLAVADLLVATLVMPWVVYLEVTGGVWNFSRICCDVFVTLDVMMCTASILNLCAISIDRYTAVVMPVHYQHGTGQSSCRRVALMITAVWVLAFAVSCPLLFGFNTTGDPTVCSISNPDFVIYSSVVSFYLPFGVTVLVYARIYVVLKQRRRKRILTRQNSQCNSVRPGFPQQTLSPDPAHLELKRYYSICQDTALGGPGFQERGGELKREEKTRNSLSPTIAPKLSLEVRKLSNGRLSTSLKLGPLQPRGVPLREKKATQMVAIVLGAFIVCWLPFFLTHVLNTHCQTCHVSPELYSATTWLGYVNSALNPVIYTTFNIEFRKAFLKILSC
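Agonist mode: compounds and dopamine controls were applied to plated cells for 90 min at 37 degrees C after an overnight attachment at 1500 cells/well. Luminescent read-out followed 30 - 60 minutes at room temperature with DiscoveRx detection reagent.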
D3 antag = D3 dopamine receptor (human) antagonism; P35462; 360,000 compounds, 2.5% hits; max response, negative = inhibition, %; D3R cells, DiscoveRx beta-arrestin luminescence, antagonist mode; stronger effect = lower value; in the data active = max response below about -50%; inconclusive = no clear call, values can overlap the other calls; note: % is set by controls: 0 for no effect and ±100 for the full control effect
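Cells plated overnight at 1500 cells/well, then exposed to library compounds with dopamine controls for 90 minutes at 37 degrees C. DiscoveRx reagent added for 30–60 minutes at room temperature; luminescence read, quantitative HTS format.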
GRP78 ERSR act = ER stress response induction in glioma. U87-MG GRP78 promoter luciferase reporter, 16 h. Potency, µM, without a hit: at the top dose activation, most hits filed as activators. 420,000 compounds, 0.02% hits. AID 602332; note: potency is the fitted concentration of half-maximal effect; series mostly up to about 76 µM; % of control where 0% means no effect; nearly all actives have a fitted effect of over 35% in size
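Stably transfected U87-MG human glioma cells carrying a GRP78-based luminescent sensor were seeded at 1000 cells/well, pin-dosed with compounds and incubated 16 h. Luciferase reagent was then added, and end-point luminescence was read after 10 min at room temperature.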
Nrf2 ARE act = activators of Nrf2 (ARE) signaling | AREc32 ARE-luciferase reporter (MCF7-derived line), luminescence, 24 h | Potency, µM (series often up to 46.1 µM), without a hit: at the highest dose activation, most hits filed as activators | 410,000 compounds, 0.31% hits; note: potency is the fitted concentration of half-maximal effect; % of control where 0% means no effect; nearly all actives have a fitted effect of over 65% in size
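ARE-driven firefly luciferase activity in AREc32 cells measured after a 24 hr compound exposure at 37 deg C, using Steady-Glo reagent and a 30 min room-temperature hold.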
Numbers without * were called inactive; ? = inconclusive; / = not tested or not shown. Hits are enriched below; roughly 3% of the tested compounds scored in any of these assays. Unless noted, calls come from the whole dose curve; as a rule, active = well fitted curve in the direction sought with a large enough effect; inconclusive = small, poorly fitted or top-dose-only effect, or another doubt; inactive = no such curve, though single readings can be large; an effect the other way counts as inactive or inconclusive.

SMILES	DRD3 agonist	D3 antag	GRP78 ERSR act	Nrf2 ARE act
Cc1ccc(CNC(=O)c2nc(S(=O)(=O)Cc3ccc(C)cc3)ncc2Cl)cc1	-19	/	4%	10%
O=C(C1CCN(S(=O)(=O)c2cccc3cccnc23)CC1)N1CCCC1	-13	-79*	-3%	-1%
COc1ccc(CN2CCC(C(=O)c3ccc(Cl)cc3)CC2)cc1	-20	-88*	0%	1%
Nc1nc(-c2cccnc2)nc(N2CCCCC2)n1	33*	5	-2%	0%
CN(C)CCNC(=O)c1cc2c(s1)-c1ccccc1OC2	-13	-81*	-2%	0%
CNS(=O)(=O)c1cn(CC(=O)N2CCN(c3ccc(Cl)cc3)CC2)cc1S(=O)(=O)NC	-7	/	-2%	1%
CN1CCN(c2ccc([N+](=O)[O-])cc2C(=O)c2ccc(Br)cc2)CC1	-9	-56*	-4%	0%
COc1ccc(C)cc1NC(=O)Cn1c(=O)nc(-c2ccccc2F)c2cc(Cl)ccc21	10	/	-2%	3%
CCOC(=O)c1sc(NC(=O)C(C)Oc2ccc(OC)cc2)c(C(=O)OCC)c1C (centres undefined)	-11	/	-4%	1%
Cc1nc2c(C#N)cnn2c2c1CCN2CC1CCCO1 (centres undefined)	43*	1	-5%	0%
CC(C)COc1ccc(CC(=O)NO)cc1	/	/	-2%	/
Cn1cccc1Cc1nnc(SCC(=O)Nc2ccc3c(c2)OCCO3)n1-c1ccc(F)cc1	6	11	1%	0%
COc1cc(CN2CCCC(C(=O)c3ccccc3SC)C2)cc(OC)c1 (centres undefined)	-9	-14	-3%	0%
COc1ccc(C(=O)NNC(=S)NC(=O)c2ccco2)cc1	2	-58*	8%	0%
CCCOc1cccc(C(=O)N(Cc2ccccc2)C2CCS(=O)(=O)C2)c1 (centres undefined)	16	1	-4%	0%
O=C(CN1CCC(n2nnc3cc(F)ccc32)CC1)NNC(=O)c1ccccc1	-25	?	-2%	0%
CC(CN1CCCCC1)NC(=O)c1scnc1-c1ccccc1 (centres undefined)	-21	-84*	-4%	-1%
Cc1ccc(OCc2nnc(SCC(=O)c3cccs3)n2-c2ccccc2)cc1C	0	-53*	-9%	0%
COc1cccc(N2CCN(C(=O)C3CCN(S(=O)(=O)c4c(C)noc4C)CC3)CC2)c1	2	/	-4%	-1%
O=c1cc(-c2ccccc2)nc(SCc2ccccc2)[nH]1	9	-55*	-4%	6%
Cc1[nH]nc2nc(SCC(=O)NCC3CCCO3)n(-c3ccc(Br)cc3)c(=N)c12 (centres undefined)	6	-50*	-2%	5%
CC1=C[C@@H](O)CC(C)(C)[C@@H]1/C=C/C(C)=C/C=C/C(C)=C/C=C/C=C(C)/C=C/C=C(C)/C=C/C1=C(C)C[C@H](O)CC1(C)C	/	/	0%	/
CC(=O)N1CCc2c(sc(NC(=O)c3ccc([N+](=O)[O-])o3)c2C(N)=O)C1	-9	-91*	-11%	-5%
CCOC(=O)C1=C(C)N=c2s/c(=C\c3ccc(OC(C)=O)c(OCC)c3)c(=O)n2C1/C=C/c1ccccc1 (centres undefined)	-5	-56*	-3%	13%
COc1ccc([C@H]2CC(=O)C=C(c3ccc(CNC(=O)OC(C)(C)C)cc3)C2)cc1	49*	89	-6%	-1%
SMILES	DRD3 agonist	D3 antag	GRP78 ERSR act	Nrf2 ARE act
CCCS(=O)(=O)NCc1c(C)ncc2c1CCN(C(=O)/C=C/c1ccc(F)cc1F)C2	/	/	-4%	/
CCOC(=O)N1CCN(C(=O)c2oc3ccc(S(=O)(=O)N4CCCCC4)cc3c2C)CC1	44*	18	-5%	-1%
C[C@@H]1CN([C@H](C)CO)S(=O)(=O)c2ccc(Br)cc2O[C@H]1CN(C)C(=O)C1CCCCC1	4	-74*	-5%	-1%
O=C(O)c1cccc2c1C(=O)c1cc([N+](=O)[O-])cc([N+](=O)[O-])c1-2	-2	1	-4%	8%
CSc1ccc(CN2CCC(C)(Oc3ccc(CC#N)cc3)C2)cc1 (centres undefined)	-14	-27	-1%	7%
COc1ccc(-c2ccoc2)cc1[C@H]1[C@H]2C=CC[C@@H](C)[C@@H]2C(=O)N1Cc1ccccc1	-45	-56*	?	7%
O=C(c1ccccc1)N1CCN(C(=O)c2ccccc2)C1c1ccccc1	-6	-51*	-4%	0%
Cc1ccc(C(=O)N(Cc2cc3cccc(C)c3nc2N2CCC(O)CC2)C2CC2)cc1	/	/	-5%	/
CC1CCc2c(sc(NC(=O)c3ccc(-c4ccccc4[N+](=O)[O-])o3)c2C#N)C1 (centres undefined)	-13	-26	0%	1%
C/C(=C\c1ccccc1)CN1CCN(c2cccc(Cl)c2)CC1	-18	-137*	-4%	-1%
Cc1ccc(CNC(=O)c2nn(C)c3c2CSc2ccc(C)cc2-3)cc1	4	/	-4%	4%
COCc1c(C(=O)NC2CCCCC2)cnn1-c1nccc(-c2cc(C)sc2C)n1	/	/	5%	/
Cc1c(Cl)ccc2sc(N3CCN(C(=O)C(C)C)CC3)nc12	2	/	1%	0%
Cc1cc(O)ccc1C1(c2ccc(O)cc2C)OC(=O)c2ccccc21	2	-5	0%	3%
COCC(=O)Nc1cc(C(=O)NC2CCc3ccccc32)c2c(c1)nc(-c1ccncc1)n2C (centres undefined)	/	/	-2%	/
CC(=O)C1=C(S(=O)(=O)c2ccc(C)cc2)CS(=O)(=O)C1	-7	-67*	-14%	?
C/C=C(\C)C(=O)OC1[C@H](OC(C)=O)C2(CO)C(CC1(C)C)C1=CCC3C4(C)CCC(O[C@@H]5O[C@H](C(=O)O)[C@@H](O[C@@H]6O[C@H](CO)[C@@H](O)[C@H](O)[C@H]6O)[C@H](O)[C@H]5O[C@H]5O[C@H](CO)[C@@H](O)[C@H](O)[C@H]5O)[C@](C)(CO)C4CCC3(C)[C@]1(C)C[C@H]2O (some centres undefined)	-44	-121*	-11%	-3%
CCOC(=O)c1cc2c(C)n(-c3ccc(N(C)C)cc3)c(C)c2cc(C(=O)OCC)c1=O	57*	28	0%	-1%
COC(=O)c1cc(NC(=O)c2cccc(C(F)(F)F)c2)c(=O)oc1C	4	4	-2%	27%
COc1ccc(OC)c(/C=C/C(=O)Nc2ccc(C(=O)OCCC(C)C)cc2)c1	2	/	/	5%
COc1ccccc1C(=O)N1CCN=C1c1ccccc1	34*	-9	3%	0%
CC1Sc2ccc(C#N)cc2N(Cc2cccc(C(F)(F)F)c2)C1=O (centres undefined)	-1	-51*	-3%	5%
COc1ccc(OC)c(C(=O)c2ccccc2)c1	-10	-6	-5%	0%
CCN(CC1COc2ccccc2O1)C(=O)CN1C(=O)NC(C)(c2ccccc2)C1=O (centres undefined)	55*	-13	-4%	0%
O=C1c2ccccc2C(=O)N1CCc1csc(-c2ccc(F)cc2)n1	30*	-11	-3%	3%
Cc1cc2c(c(=O)n1Cc1cccnc1)C(Cc1ccccc1)C(C#N)=C(N)O2 (centres undefined)	-2	-11	-3%	0%
CC(C)(C)c1ccc(C(=O)CSc2nc3ccccc3c(=O)[nH]2)cc1	34*	47	-1%	2%
